Most compounds without a hit are left out; they make up all but 19% or so of the library.
IL-1B inflam inh = inflammasome signaling inhibition, IL-1 beta readout | THP-1 LPS/ATP IL-1B secretion, AlphaLISA, 16 h; active compounds read low | activity change, % at 57.5 µM | 360,000 tested, 4.7% active | AID 743279; in the data active = activity change below about -50%; inconclusive = mostly about -30% to -49%; also: % is scaled to controls: 0 for no effect and ±100 for the full control effect
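THP-1 cells pretreated 1 hr with compounds (up to 57.5 uM final), then stimulated with LPS (250 ng/mL final) plus ATP (1.25 mM final); secreted IL-1B measured by AlphaLISA after 16 hr, decreased signal indicating inhibition.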
HepG2 viability = counter-screen for TGF-b inhibitors: cytotoxicity in HepG2 cells | HepG2 CAGA-GFP viability, ATP luminescence, 18 h | Potency, µM (top dose mostly 46.1 µM), for the others: at the top dose activity change, negative = cytotoxicity, most hits filed as cytotoxic | 410,000 tested, 0.76% active | AID 588856; also: potency is read from the fitted curve at half-maximal effect
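CellTiter-Glo luminescence gave cytotoxicity after 18 hours at 37 degrees C. The cells were HepG2 CAGA-GFP in 1% FBS DMEM, stimulated with 500 pg/mL TGF-beta after compound addition. %Activity was normalised to no-cell wells (complete cell-killing) and DMSO (no toxicity), and curves were fitted and classified.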
TDP1 block = inhibitors of human tyrosyl-DNA phosphodiesterase TDP1; Q9NUW8; recombinant TDP1, AlphaScreen DNA substrate cleavage; Potency, µM (highest dose often 130 µM), for inactives: at the top dose activity change, negative = inhibition, usual class: inhibitors; 350,000 tested, 0.28% active; also: potency is read from the fitted curve at half-maximal effect; % is scaled to controls: 0 for no effect and ±100 for the full control effect; nearly all actives have a fitted effect of over 40% in size
Target sequence (Q9NUW8 whole entry, looked up): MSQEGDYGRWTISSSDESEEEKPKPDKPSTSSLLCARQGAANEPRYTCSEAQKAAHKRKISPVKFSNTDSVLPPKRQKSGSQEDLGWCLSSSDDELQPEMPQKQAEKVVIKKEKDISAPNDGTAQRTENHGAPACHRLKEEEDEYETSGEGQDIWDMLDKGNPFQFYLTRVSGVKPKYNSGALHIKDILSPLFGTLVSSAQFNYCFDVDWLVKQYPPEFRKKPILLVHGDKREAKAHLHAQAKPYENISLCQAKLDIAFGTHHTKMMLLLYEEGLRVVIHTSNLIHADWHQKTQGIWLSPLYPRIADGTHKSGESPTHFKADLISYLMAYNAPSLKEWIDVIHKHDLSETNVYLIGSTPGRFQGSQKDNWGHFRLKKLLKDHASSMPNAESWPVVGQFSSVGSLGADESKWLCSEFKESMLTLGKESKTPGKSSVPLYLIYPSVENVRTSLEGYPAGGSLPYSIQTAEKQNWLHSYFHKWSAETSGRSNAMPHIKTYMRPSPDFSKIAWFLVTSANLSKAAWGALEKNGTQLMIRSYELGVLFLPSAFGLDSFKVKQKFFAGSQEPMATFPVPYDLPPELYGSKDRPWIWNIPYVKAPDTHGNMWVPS
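Recombinant E. coli-expressed Tdp1 (1 nM) preincubated with compound 15 min at RT, then 5'-biotin/3'-phosphotyrosine-FITC DNA substrate (15 nM) added for 5 min. AlphaScreen beads (10 ug/ml) added, 10 min RT; tyrosine-FITC cleavage read as signal loss.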
TGFb inhibitor = blocks TGF-b signaling; HepG2 CAGA-GFP TGF-b/SMAD3 reporter, GFP fluorescence, 18 h; TGF-beta stimulated, 500 pg/mL final; Potency, µM (doses to about 46.1 µM), for inactives: at the highest dose activity, negative = inhibition, most hits filed as inhibitors; 410,000 tested, 1.2% active; AID 588855; also: potency is read from the fitted curve at half-maximal effect; % is scaled to controls: 0 for no effect and ±100 for the full control effect; nearly all actives have a fitted effect of over 65% in size
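Per well, imaged GFP fluorescence of HEPG2 CAGA-GFP cells gives the signal; cells get compound, then TGF-beta (500 pg/mL final), 18 h at 37 degrees C; %Activity versus -TGF-beta and +DMSO controls.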
TDP1 cell CPT = DT40-hTDP1 cell growth loss with CPT | Potency, µM (highest dose often 46.2 µM), for inactives: top-dose activity change, negative = growth inhibition, actives largely listed as inhibitors | chicken DT40 Tdp1-/-;hTDP1 cells + 20 nM CPT, ATP luminescence, 48 h | 420,000 tested, 12% active | AID 686979; also: potency is read from the fitted curve at half-maximal effect; % is scaled to controls: 0 for no effect and ±100 for the full control effect; nearly all actives have a fitted effect of over 55% in size
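Chicken DT40 Tdp1-/- cells stably complemented with human TDP1 were seeded at 400 cells/well in medium containing 20 nM camptothecin, exposed to pin-transferred compounds, and grown at 37 °C for at least 48 hr. Viability was read as ATP luminescence.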
DT40 TDP1 no CPT = qHTS for Inhibitors of human tyrosyl-DNA phosphodiesterase 1 (TDP1): qHTS in cells in absence of CPT; DT40 Tdp1-/- hTDP1 cells, no CPT, ATP luminescence, 48 h; Potency, µM (titrated, usually from 46.2 µM), without a hit: top-dose activity change, negative = growth inhibition, usual class: inhibitors; 420,000 tested, 15% active; AID 686978, 2013; also: potency is read from the fitted curve at half-maximal effect; % is scaled to controls: 0 for no effect and ±100 for the full control effect; nearly all actives have a fitted effect of over 55% in size
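Chicken DT40 Tdp1-/- cells complemented with human TDP1, screened without camptothecin (DMSO vehicle only), 400 cells/well. Compounds pin-transferred, cells incubated at 37 °C for at least 48 hr. Growth read as ATP-dependent luminescence (CellTiter-Glo, 30 min at RT).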
The depositor's hits bear a star; u = inconclusive; x = no result given; [ ] = dose if it differs, or a comment. Unless noted, calls follow the shape of the dose curve; as a rule, active = well fitted curve in the direction sought with a large enough effect; inconclusive = small, poorly fitted or top-dose-only effect, or another doubt; inactive = no such curve, though single readings can be large; an effect the other way counts as inactive or inconclusive.

SMILES	IL-1B inflam inh	HepG2 viability	TDP1 block	TGFb inhibitor	TDP1 cell CPT	DT40 TDP1 no CPT
COc1ccc(N(Cc2cc3cccc(C)c3[nH]c2=O)S(=O)(=O)c2ccc(Cl)cc2)cc1	4.3	-25.9%	5.5%	-2.8%	u	23.1µM*
O=C1C2C(C(=O)N1/N=C/c1ccc(N3CCCCC3)o1)C1C=CC2C12CC2 (centres undefined)	-26.1	-22.8%	-1.8%	-8.4%	18.4µM*	14.6µM*
O=C(NCc1ccc(F)cc1)C(=O)NCC(c1cccs1)S(=O)(=O)c1cccs1 (centres undefined)	x	-17.4%	7.8%	1.0%	u	u
Cn1c(=O)[nH]c(=O)c2c1nc(NCCN)n2CCOc1ccccc1	26.9	-4.4%	x	-0.7%	u	13µM*
O=C(O)c1ccccc1CSc1ncccc1C(=O)O	9.3	3.8%	-8.1%	12.4%	3.0%	-3.7%
CC(C)Sc1nc(N2CCOCC2)c2c(c1C#N)CC(C)(C)N(C)C2	10.1	1.9%	7.8%	u	18.4µM*	16.4µM*
CC(C)C[C@H](NC(=O)N1CCCCCC1)C(=O)N[C@H](Cc1cn(C)c2ccccc12)C(=O)N[C@H](Cc1ccccn1)C(=O)O	x	x	10.2%	x	-1.8%	-0.4%
CCOC(=O)c1c(S(=O)(=O)NCC(=O)Nc2ccc(F)cc2C)c(C)n(C)c1C	x	-19.2%	3.4%	-14.2%	0.6%	-5.8%
C/C(=N\NC(=O)c1ccc2c(c1)OCO2)c1ccc(NC(=O)CCCC(=O)O)cc1	0.2	-12.4%	2.9%[56.1 µM]	-1.6%	-0.9%	5.0%
CC(C)CCn1c(-c2nonc2N)nc2ccccc21	14.0	-15.4%	0.0%	-13.0%	13µM*	u
COc1ccc(C(=O)C[n+]2cc(Br)cc3ccccc32)cc1	x	-13.5%	x	u	u	22.4µM*
COc1ccccc1N1CCN(c2ncnc3c2nnn3C)CC1	x	-5.6%	5.2%	21.8%	u	u
CC(C)(C)c1ccc(C(=O)NCC(c2cccs2)S(=O)(=O)c2ccc(F)cc2)cc1 (centres undefined)	x	-24.6%	-5.2%	u	18.4µM*	20.6µM*
N#CN=C1SCCS1	46.4	5.4%	-2.0%	u	9.2µM*	14.6µM*
CC(C)NC(=O)N1Cc2cc(C(=O)NC3CCCC3)nc(-c3cccc(-c4cccnc4)c3)c2[C@@H]1CCO	-13.4	x	x	x	u	13µM*
N#Cc1ccc(OCC(=O)Nc2ccc(N3CCCC3)cc2)cc1	-5.0	-1.7%	3.5%	-6.1%	u	11.6µM*
CC(C(=O)N1CCOCC1)(c1ccccc1)c1ccccc1	1.1	-15.9%	3.3%	u	-4.4%	-20.8%
COc1ccc(-n2c(-c3ccco3)nc3c(cnn3-c3ccccc3C)c2=O)cc1	32.7	0.3%	6.0%	u	u	23.1µM*
COc1ccc2nc(N3CCCCC3)c(C#N)cc2c1	13.6	-21.7%	39.8µM*	0.2%	u	-22.3%
CCC(C)c1ccc(NC(=O)C2=CC=CN3CCS(=O)(=O)N=C23)cc1 (centres undefined)	13.9	-38.6%	-0.3%	-9.6%	u	-19.2%
Cc1c(C(=O)NCc2ccc3c(c2)OCO3)oc2ccc(S(=O)(=O)N3CCC(C)CC3)cc12	78.2	-39.6%	-2.4%	-1.6%	14.6µM*	14.6µM*
CC1(OC(=O)CCc2ccccc2)C(=O)C=C2C=C(c3ccc(C#N)cc3)N(CC3CC3)C=C2C1=O (centres undefined)	-15.6	-3.0%	7.1%[12.3 µM]	-0.3%	14.6µM*	u
CC(C)(C)OC(=O)C[C@@H]1C/C=C\C[C@H](CC(=O)N(CCO)Cc2ccccc2)C(=O)N[C@@H](Cc2ccccc2)COC1=O	-14.0	-25.3%	-0.1%	-22.0%	u	u
COc1c2c(cc3c1C(CC(=O)c1c(O)c(OC)c4occc4c1OC)[N+](C)(C)CC3)OCO2 (centres undefined)	x	x	7.5%	x	1.6%[9.04 µM]	-21.3%[9.04 µM]
CCc1ccc(NC(=O)Cn2nnc(C(=O)Nc3cc(C)ccc3OC)c2N)cc1	x	-21.1%	2.1%	u	-29.2%	-27.5%
SMILES	IL-1B inflam inh	HepG2 viability	TDP1 block	TGFb inhibitor	TDP1 cell CPT	DT40 TDP1 no CPT
N#Cc1ccsc1NC(=O)CSc1nnc(NC2CC2)s1	30.2	-3.6%	x	4.8%	0.2%	-10.9%
CC(/C=N/NC(=O)c1cc(-c2ccc(C)s2)[nH]n1)=C\c1ccccc1	17.0	-59.1%	1.9%	u	8.2µM*	2.59µM*
COc1ccc(/C=C/C(=O)N2CCC(c3nc4ccccc4o3)CC2)cc1OC	x	-24.1%	4.7%	-19.8%	u	16.4µM*
CCc1cccc(CC)c1NC(=O)CCS(=O)(=O)c1ccc(Br)cc1	x	0.8%	-1.1%	0.0%	u	u
Cc1ccc(-c2nnc(Nc3ccc(C(=O)N(C)C)cc3)c3ccccc23)cc1S(=O)(=O)NCC1CCCO1 (centres undefined)	-23.4	-54.5%	0.6%	-4.0%	14.6µM*	23.1µM*
COc1cc(/C=C/c2cncc(/C=C/c3cc(OC)c(OC)c(OC)c3)c2)cc(OC)c1OC	x	3.4%	x	17.8%	-7.5%	-12.1%
CC1CCC(C(C)C)[C@H](O)C1 (some centres undefined)	x	x	-4.0%[56.1 µM]	x	u	0.3%
Cc1ccc(OCc2cc(C(=O)NC3CCCCC3)no2)cn1	19.4	-15.0%	0.6%	-13.4%	13µM*	8.2µM*
O=S(=O)(NCC(c1ccco1)N1CCc2ccccc2C1)c1ccc(Br)cc1 (centres undefined)	-26.5	-16.7%	x	u	u	u
Cc1cc(C)c(Cn2c(=O)n(Cc3ccccc3)c(=O)c3c(C)c(C)sc32)c(C)c1	x	-2.2%	6.4%	2.6%	-18.8%	-9.5%
O=S(c1ccccc1O)S(=O)c1ccccc1O (centres undefined)	u	-5.9%	x	0.0%	5.8µM*	5.17µM*
Cc1ccc(CSc2ccc(S(=O)(=O)N3CCOCC3)cn2)cc1	11.7	5.2%	1.7%	3.4%	-1.3%	4.7%
CC1CCN(CCCNC(=O)CCNC(=O)Cn2cnc3ccccc3c2=O)CC1	-4.8	16.3%	2.5%	27.1%	-10.0%	-6.7%
C#CCN1C(C)=CC(=O)[C@@H](O)[C@H]1c1ccccc1Br	2.8	-9.8%	x	-7.4%	1.4%	0.2%
